SRC3 TRFRET art = flags TR-FRET format artefacts in PPARgamma SRC-3 recruitment agonist screen; TR-FRET artefact counter-screen, PPARgamma/SRC-3 format; active compounds read high; TR-FRET ratio at 8 µM; actives 0.39% (n = 99,000); AID 1048; in the data active = TR-FRET ratio above about 2000
PPARg SRC2 recr = agonists of SRC-2 recruitment by human PPARgamma; activation, % at 8 µM; PPARgamma LBD-SRC-2 recruitment, biochemical; AID 1032; P37231; actives 0.34% (n = 200,000);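 note: 0% = vehicle and 100% = reference agonist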
Target sequence (P37231 whole entry, looked up, the tested form may be a part): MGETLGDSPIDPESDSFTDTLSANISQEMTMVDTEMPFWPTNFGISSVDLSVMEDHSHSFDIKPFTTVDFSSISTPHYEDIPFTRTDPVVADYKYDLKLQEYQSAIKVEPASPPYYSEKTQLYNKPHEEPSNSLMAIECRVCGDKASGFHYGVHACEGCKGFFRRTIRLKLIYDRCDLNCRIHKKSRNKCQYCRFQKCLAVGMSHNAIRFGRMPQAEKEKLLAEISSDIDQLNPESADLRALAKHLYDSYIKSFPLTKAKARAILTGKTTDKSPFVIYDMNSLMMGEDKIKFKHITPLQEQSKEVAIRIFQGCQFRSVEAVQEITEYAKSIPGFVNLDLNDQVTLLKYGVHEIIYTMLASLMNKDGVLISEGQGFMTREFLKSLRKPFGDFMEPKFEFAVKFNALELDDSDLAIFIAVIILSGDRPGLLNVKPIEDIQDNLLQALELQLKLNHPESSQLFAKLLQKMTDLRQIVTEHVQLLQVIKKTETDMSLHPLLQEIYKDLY
PPARg SRC3 recr = agonists of human PPARgamma SRC-3 coactivator recruitment. P37231. biochemical PPARgamma/SRC-3 coactivator recruitment assay. activation, % at 8 µM. actives 0.26% (n = 200,000). AID 731; in the data active = activation above about 23%;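 note: 0% = DMSO and 100% = reference agonist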
TR-FRET SRC-2 ct = TR-FRET artefact, counter-screen to PPARgamma/SRC-2 agonist assay | active compounds read high | actives 0.4% (n = 200,000) | TR-FRET ratio at 8 µM; in the data active = TR-FRET ratio above about 2000
PPARg SRC1 recr = agonists of human PPARgamma SRC-1 coactivator recruitment | P37231 | PPARgamma-SRC-1 coactivator recruitment biochemical assay | activation, % at 8 µM | actives 0.41% (n = 200,000); in the data active = activation above about 19%;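 note: 0% = DMSO and 100% = reference agonist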
SRC1 TRFRET art = counter-screen for PPARgamma SRC-1 recruitment agonists: TR-FRET artefact. TR-FRET detection artefact counter-screen, emission ratio; active compounds read high. TR-FRET ratio at 8 µM. actives 0.34% (n = 99,000); in the data active = TR-FRET ratio above about 2300
PPARg SRC2 conf = confirmation of agonists of SRC-2 recruitment by human PPARgamma | actives 52% (n = 790) | shares compounds with PPARg SRC3 recr | biochemical SRC-2 recruitment by PPARgamma | activation, % at 8 µM;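 note: 0% = vehicle alone and 100% = reference agonist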
PPARg SRC1 conf = confirmation of agonists of SRC-1 recruitment by human PPARgamma; shares compounds with PPARg SRC3 recr; PPARgamma–SRC-1 coactivator recruitment biochemical assay; activation, % at 8 µM; actives 43% (n = 790); in the data active = activation above about 20%;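 note: 0% = vehicle wells and 100% = reference agonist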
PPARg SRC3 ag = human PPARgamma SRC-3 recruitment agonism, confirmation; shares compounds with PPARg SRC3 recr; activation, % at 8 µM; actives 29% (n = 790); AID 1301; biochemical PPARgamma-SRC-3 coactivator recruitment, agonist mode; in the data active = activation above about 24%;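 note: 0% = vehicle wells and 100% = reference agonist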
* hit, by the source's call; . = not tested or not shown. Most compounds without a hit are left out; they make up all but 0.84% or so of the library. Cut-off read from the data, not from the text of the source, unless noted: active = activation above about 22%; inactive = the rest.

SMILES	SRC3 TRFRET art	PPARg SRC2 recr	PPARg SRC3 recr	TR-FRET SRC-2 ct	PPARg SRC1 recr	SRC1 TRFRET art	others
COc1ccccc1-c1n[nH]c(=S)n1N	1623	1.5	4.0	1698	10.9	1712
Cn1c(=O)cc(SCC(=O)NCc2ccco2)c2ccccc21	.	35.6*	37.6*	2082*	27.8*	.	PPARg SRC2 conf=33.2*;PPARg SRC1 conf=22.3*;PPARg SRC3 ag=21.1
CCN(CC)c1ccc(/C=C(/C#N)c2nc3ccccc3[nH]2)c(OC(C)C)c1	.	2.1	1.7	1704	-3.3	.
C/C(=N\NC(=O)c1ccc(O)cc1)c1ccc2c(c1)Nc1ccccc1S2	1673	27.1*	14.5	1763	17.1	1994	PPARg SRC2 conf=9.7;PPARg SRC1 conf=5.7;PPARg SRC3 ag=7.1
COc1ccc(C(=O)NCCSc2ccccc2)cc1	1629	11.4	4.0	1445	6.3	1905
Cc1nnc(NC(=O)c2sc3ccccc3c2Cl)s1	.	1.8	16.1	1652	16.2	.
CSc1oc(-c2ccccc2)nc1S(=O)(=O)c1ccc(C)cc1	2062*	26.0*	15.8	1843	16.5	2106	PPARg SRC2 conf=25.1*;PPARg SRC1 conf=20.3*;PPARg SRC3 ag=17.7
O=c1oc2cc(O)c(Cl)cc2c2ccccc12	4295*	101.5*	54.4*	4246*	59.1*	3291*	PPARg SRC2 conf=54.7*;PPARg SRC1 conf=34.3*;PPARg SRC3 ag=39.1*
O=C1c2ccccc2C(=O)N1c1cccc(-c2csc(Nc3ccc4c(c3)OCO4)n2)c1	1746	25.6*	12.4	1630	18.8	2024	PPARg SRC2 conf=13.8;PPARg SRC1 conf=12.3;PPARg SRC3 ag=8.3
CCOC(=O)c1c(NC(=O)CSc2nnc(-c3ccccc3)o2)sc(C(C)=O)c1C	.	10.7	20.5	1725	12.0	.
N#Cc1c(-c2ccccc2)cc(C2CC2)nc1SCC(=O)c1cccs1	.	7.3	11.7	2112*	23.7*	.	PPARg SRC2 conf=53.3*;PPARg SRC1 conf=42.8*;PPARg SRC3 ag=26.3*
COc1ccc(N)c2c1C(=O)c1ccccc1C2=O	2262*	33.6*	27.1*	1893	23.0*	2519*	PPARg SRC2 conf=25.3*;PPARg SRC1 conf=22.7*;PPARg SRC3 ag=20.1
COc1ccc(-c2nc(NC(=O)C3=NN(c4cccc(C)c4)C(=O)CC3)sc2C)cc1	1511	2.2	-0.1	1649	7.3	1779
CC1CCc2sc(C(=O)Nc3nnc(SCc4ccc(F)cc4)s3)cc2C1 (stereo not drawn)	.	2.6	18.9	2241*	15.5	.
CN(C)c1ccc(N/C=C/C(=O)c2ccco2)cc1	.	24.0*	14.7	1727	5.0	.	PPARg SRC2 conf=10.3;PPARg SRC1 conf=8.8;PPARg SRC3 ag=7.4
COc1ccc(CC(=O)NNC(=O)COc2ccc3ccccc3c2)cc1	4430*	213.7*	142.3*	3867*	193.8*	6123*	PPARg SRC2 conf=256.0*;PPARg SRC1 conf=195.8*;PPARg SRC3 ag=169.4*
CCn1c(=O)cc(SCC(=O)N2CCN(C3CCCCC3)CC2)c2ccccc21	.	35.2*	36.5*	2255*	19.3*	.	PPARg SRC2 conf=27.1*;PPARg SRC1 conf=17.1;PPARg SRC3 ag=18.2
CC(=O)CSc1nc(-c2cccs2)c(C#N)c(=O)[nH]1	2268*	25.8*	17.3	2150*	16.0	2767*	PPARg SRC2 conf=31.2*;PPARg SRC1 conf=19.9*;PPARg SRC3 ag=19.8
O=S(=O)(NC1c2cccc3cccc(c23)C1Sc1ncccn1)c1ccccc1 (stereo not drawn)	1598	-4.9	8.2	1602	4.3	1535
Cc1cc(N2C(=O)C(O)=C(C(=O)c3ccc(C)o3)C2c2cccs2)no1 (stereo not drawn)	.	37.0*	44.8*	2253*	34.6*	.	PPARg SRC2 conf=18.6;PPARg SRC1 conf=13.2;PPARg SRC3 ag=13.0
CCCC(=O)NCc1ccc2c(c1)cc(C)n2C	.	-2.1	-0.7	1636	8.7	.
COc1ccc(N2C(=O)CC(Nc3ccc(C(=O)O)cc3)C2=O)cc1OC (stereo not drawn)	1527	8.9	4.6	1699	4.8	2011
CCOc1ccc(NC(=O)CSc2nnc(COc3c(C)cccc3C)o2)cc1	.	3.0	5.1	1486	-0.7	.
COc1cccc(C2C(C(=O)OC(C)C)=C(C)Nc3ncnn32)c1 (stereo not drawn)	.	-1.0	2.1	1505	-1.5	.
O=C(C1=C(O)C(=O)N(CCc2ccccc2)C1c1ccncc1)c1cc2ccccc2o1 (stereo not drawn)	2106*	24.6*	10.4	2092*	20.6*	2514*	PPARg SRC2 conf=26.2*;PPARg SRC1 conf=17.9;PPARg SRC3 ag=18.1
CC(C)CN(C)C(=O)CCc1nnc(Cc2cccc(C(F)(F)F)c2)o1	1574	9.5	1.8	1530	2.7	1470
C=CCn1c(SCc2c(C)noc2C)nnc1C1COc2ccccc2O1 (stereo not drawn)	.	-4.1	-1.9	1480	8.8	.
Oc1c(Br)cc(C=Nc2ccc3nc(-c4ccccc4)[nH]c3c2)c(O)c1Br	1961	12.2	12.2	1907	21.6*	1998	PPARg SRC2 conf=15.4;PPARg SRC1 conf=14.6;PPARg SRC3 ag=8.7

High-throughput results as filed in PubChem BioAssay.
